Drawing on PubChem BioAssay, this text covers composite z-score and z-score for nine compounds.

Calls of active or inactive are those of the source.

Assay [1] is described as follows: small molecules captured by biotinylated probe aFSTL3 – biochemical, small-molecule microarray, fluorescence 635/667, stem cell growth factor project, primary screen (AID 1064).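 Also: measures binding of the biotinylated anti-FSTL3 antibody to printed compounds.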 To be noted: higher = more signal.
The nature of assay [2]: binders from COS7 lysate, DM2A8 probe, primary screen, torsin A project, cell lysate, small-molecule microarray, fluorescence 635/667 (AID 1065). The note with it: higher = more signal, COS7 lysate expressing mutant human TOR1A.
Assay [3] can be described thus: small molecules captured by biotinylated probe aFGF2 – biochemical, small-molecule microarray, fluorescence 635/667, stem cell growth factor project, primary screen (AID 1067).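 Also: measures binding of biotinylated aFGF2 protein to printed compounds on slides; z-score merges feature fluorescence and signal-to-noise across triplicate slides.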 The note with it: higher = more signal.
Assay [4] can be described thus: small molecules captured by biotinylated probe aFGF10 – biochemical, small-molecule microarray, fluorescence 635/667, stem cell growth factor project, primary screen (AID 1071).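 Also: score merges 667 nm spot intensity and signal to noise from triplicate slides.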 To be noted: higher = more signal.
Assay [5] has as its target Neurogenic locus notch homolog protein 2 (Homo sapiens) (UniProt Q04721). The experiment in a line: small molecules binding Notch2 protein – biochemical, small-molecule microarray, 635 nm fluorescence, stem cell growth factors, primary screen (AID 1073). To be noted: higher = more signal.
Assay [6] has as its target Pro-neuregulin-1, membrane-bound isoform (Homo sapiens) (UniProt Q02297). Description: small molecules binding neuregulin-1 protein – biochemical, small-molecule microarray, fluorescence 635/667, psychiatric disease protein project, primary screen (AID 1075).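 Also: score combines 667 nm spot fluorescence with signal to noise.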 To be noted: NRG1 binding, 635 nm fluorescence, higher = more signal.
For assay [7], the system named is Neuregulin-1 EGF-like domain. The experiment in a line: small molecules binding NRG1 EGF domain – biochemical, small-molecule microarray, 635 nm fluorescence, primary screen (AID 1081).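 Also: binding of the protein to compounds printed on small-molecule microarray slides.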 The note with it: higher = more signal.
Assay [8] in a line: FRG1 expression reporter modulators in myotubes – cell-based, C2C12 myotubes, firefly/Renilla luciferase, luminescence, FRG1 inhibition for FSHD, primary screen (AID 1084). The note with it: FRG1 promoter luciferase, higher = more signal, called active from +8 up or from −8 down.
The nature of assay [9]: small molecules captured by biotinylated probe aFST – biochemical, small-molecule microarray, fluorescence 635/667, stem cell growth factor project, primary screen (AID 1086).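 Also: score merges 667 nm fluorescence with signal-to-noise of each printed compound spot.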 To be noted: higher = more signal.
Assay [10] can be described thus: binders of probe aHhip on microarray, primary screen, stem cell growth factor project, biochemical, small-molecule microarray, fluorescence 635/667 (AID 1087).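 Also: score merges spot fluorescence at 667nm with spot signal to noise ratio.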 To be noted: higher = more signal.
Assay [11] concerns PRMT1 (protein arginine N-methyltransferase 1). The experiment in a line: small molecules binding arginine methyltransferase PRMT1 – biochemical, small-molecule microarray, 635 nm fluorescence, primary screen (AID 1088).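 Also: binding of Prmt1 protein to compounds spotted on small-molecule microarray slides.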 To be noted: higher = more signal.
Assay [12] in a line: growth effects on S. cerevisiae YJM789 – YJM789 clinical isolate, OD600, 24 h, basal, primary screen (AID 1089).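 Also: growth of clinical yeast isolate S. cerevisiae YJM 789 seeded 1000 cells per well; test concentration not given here.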 To be noted: higher = more signal, called active from +8 up or from −8 down.
Assay [13] is described as follows: S. pombe growth modifiers, basal conditions – strain 972, OD600, 24 h, no modulator, primary screen (AID 1090).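 Also: basal condition with compound alone and no growth modifier present; test concentration not given here.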 To be noted: S. pombe 972 growth, higher = more signal, called active from +8 up or from −8 down.
Assay [14] can be described thus: budding yeast growth modifiers under rapamycin – strain BY4716, OD600, 96 h, primary screen (AID 1091). Also: test concentration not given here. The note with it: S. cerevisiae BY4716 + rapamycin, higher = more signal, called active from +8 up or from −8 down.
In assay [15] the target is Torsin-1A-interacting protein 2 (Homo sapiens) (UniProt Q8NFQ8). The experiment in a line: small molecules binding lysate-expressed LULL1 – cell lysate, human LULL1 lysate, 635/667 nm fluorescence, primary screen (AID 1092).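 Also: probe is lysate of COS7 cells overexpressing human LULL1; score merges per-feature 667 nm fluorescence with signal-to-noise.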 To be noted: small-molecule microarray, hLULL1 lysate binding, 635 nm fluorescence; higher = more signal.
Sequence of Torsin-1A-interacting protein 2 (Homo sapiens) (Q8NFQ8 whole entry, looked up): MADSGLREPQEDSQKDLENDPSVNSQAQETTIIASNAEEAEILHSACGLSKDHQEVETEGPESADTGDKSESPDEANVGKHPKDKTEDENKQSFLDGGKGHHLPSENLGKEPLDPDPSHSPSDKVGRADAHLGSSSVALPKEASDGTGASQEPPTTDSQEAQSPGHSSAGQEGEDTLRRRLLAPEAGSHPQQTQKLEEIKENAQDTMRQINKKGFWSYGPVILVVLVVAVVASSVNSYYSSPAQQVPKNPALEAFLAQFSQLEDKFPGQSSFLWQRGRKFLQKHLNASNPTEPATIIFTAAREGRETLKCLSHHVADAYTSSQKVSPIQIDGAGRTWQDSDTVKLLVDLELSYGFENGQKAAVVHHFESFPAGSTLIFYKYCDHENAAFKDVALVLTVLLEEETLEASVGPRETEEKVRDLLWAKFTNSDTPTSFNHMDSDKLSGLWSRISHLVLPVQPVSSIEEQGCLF
A short description of assay [16]: optical density change of DRC41 E. coli – strain DRC41, OD650, 24 h, E. coli filamentation project, primary screen (AID 1093).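 Also: MC1000 strain lacking acrAB efflux and sulA so SOS filamentation is blocked; test concentration not given here.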 To be noted: E. coli DRC41 growth, higher = more signal, called active from +8 up or from −8 down.
Assay [17] is described as follows: probe aLefty2 binding to arrayed compounds – biochemical, biotinylated probe, 635/667 nm fluorescence, primary screen (AID 1094).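 Also: score merges spot fluorescence near 667 nm with spot signal-to-noise ratio.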 To be noted: small-molecule microarray, higher = more signal.
The test system of assay [18] is Noggin (protein binding on small-molecule microarray). Description: small molecules binding Noggin protein – biochemical, 635/667 nm fluorescence, primary screen (AID 1095).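 Also: score merges 667 nm feature fluorescence with signal to noise over triplicate slides.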 To be noted: 635 nm fluorescence, higher = more signal.
The target in assay [19] is Neurogenic locus notch homolog protein 3 (Homo sapiens) (UniProt Q9UM47). Description: small molecules binding NOTCH3 protein – biochemical, 635/667 nm fluorescence, primary screen (AID 1096). To be noted: small-molecule microarray, 635 nm fluorescence, higher = more signal.
The nature of assay [20]: probe aEGFR binding to arrayed compounds – biochemical, biotinylated probe, 635/667 nm fluorescence, primary screen (AID 1097).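 Also: probe is a biotinylated anti-EGFR antibody binding compounds printed on slides; score combines fluorescence near 667 nm and signal to noise of each spot.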 To be noted: small-molecule microarray, higher = more signal.

Sequence of Neurogenic locus notch homolog protein 2 (Homo sapiens) (Q04721 whole entry, looked up, canonical isoform): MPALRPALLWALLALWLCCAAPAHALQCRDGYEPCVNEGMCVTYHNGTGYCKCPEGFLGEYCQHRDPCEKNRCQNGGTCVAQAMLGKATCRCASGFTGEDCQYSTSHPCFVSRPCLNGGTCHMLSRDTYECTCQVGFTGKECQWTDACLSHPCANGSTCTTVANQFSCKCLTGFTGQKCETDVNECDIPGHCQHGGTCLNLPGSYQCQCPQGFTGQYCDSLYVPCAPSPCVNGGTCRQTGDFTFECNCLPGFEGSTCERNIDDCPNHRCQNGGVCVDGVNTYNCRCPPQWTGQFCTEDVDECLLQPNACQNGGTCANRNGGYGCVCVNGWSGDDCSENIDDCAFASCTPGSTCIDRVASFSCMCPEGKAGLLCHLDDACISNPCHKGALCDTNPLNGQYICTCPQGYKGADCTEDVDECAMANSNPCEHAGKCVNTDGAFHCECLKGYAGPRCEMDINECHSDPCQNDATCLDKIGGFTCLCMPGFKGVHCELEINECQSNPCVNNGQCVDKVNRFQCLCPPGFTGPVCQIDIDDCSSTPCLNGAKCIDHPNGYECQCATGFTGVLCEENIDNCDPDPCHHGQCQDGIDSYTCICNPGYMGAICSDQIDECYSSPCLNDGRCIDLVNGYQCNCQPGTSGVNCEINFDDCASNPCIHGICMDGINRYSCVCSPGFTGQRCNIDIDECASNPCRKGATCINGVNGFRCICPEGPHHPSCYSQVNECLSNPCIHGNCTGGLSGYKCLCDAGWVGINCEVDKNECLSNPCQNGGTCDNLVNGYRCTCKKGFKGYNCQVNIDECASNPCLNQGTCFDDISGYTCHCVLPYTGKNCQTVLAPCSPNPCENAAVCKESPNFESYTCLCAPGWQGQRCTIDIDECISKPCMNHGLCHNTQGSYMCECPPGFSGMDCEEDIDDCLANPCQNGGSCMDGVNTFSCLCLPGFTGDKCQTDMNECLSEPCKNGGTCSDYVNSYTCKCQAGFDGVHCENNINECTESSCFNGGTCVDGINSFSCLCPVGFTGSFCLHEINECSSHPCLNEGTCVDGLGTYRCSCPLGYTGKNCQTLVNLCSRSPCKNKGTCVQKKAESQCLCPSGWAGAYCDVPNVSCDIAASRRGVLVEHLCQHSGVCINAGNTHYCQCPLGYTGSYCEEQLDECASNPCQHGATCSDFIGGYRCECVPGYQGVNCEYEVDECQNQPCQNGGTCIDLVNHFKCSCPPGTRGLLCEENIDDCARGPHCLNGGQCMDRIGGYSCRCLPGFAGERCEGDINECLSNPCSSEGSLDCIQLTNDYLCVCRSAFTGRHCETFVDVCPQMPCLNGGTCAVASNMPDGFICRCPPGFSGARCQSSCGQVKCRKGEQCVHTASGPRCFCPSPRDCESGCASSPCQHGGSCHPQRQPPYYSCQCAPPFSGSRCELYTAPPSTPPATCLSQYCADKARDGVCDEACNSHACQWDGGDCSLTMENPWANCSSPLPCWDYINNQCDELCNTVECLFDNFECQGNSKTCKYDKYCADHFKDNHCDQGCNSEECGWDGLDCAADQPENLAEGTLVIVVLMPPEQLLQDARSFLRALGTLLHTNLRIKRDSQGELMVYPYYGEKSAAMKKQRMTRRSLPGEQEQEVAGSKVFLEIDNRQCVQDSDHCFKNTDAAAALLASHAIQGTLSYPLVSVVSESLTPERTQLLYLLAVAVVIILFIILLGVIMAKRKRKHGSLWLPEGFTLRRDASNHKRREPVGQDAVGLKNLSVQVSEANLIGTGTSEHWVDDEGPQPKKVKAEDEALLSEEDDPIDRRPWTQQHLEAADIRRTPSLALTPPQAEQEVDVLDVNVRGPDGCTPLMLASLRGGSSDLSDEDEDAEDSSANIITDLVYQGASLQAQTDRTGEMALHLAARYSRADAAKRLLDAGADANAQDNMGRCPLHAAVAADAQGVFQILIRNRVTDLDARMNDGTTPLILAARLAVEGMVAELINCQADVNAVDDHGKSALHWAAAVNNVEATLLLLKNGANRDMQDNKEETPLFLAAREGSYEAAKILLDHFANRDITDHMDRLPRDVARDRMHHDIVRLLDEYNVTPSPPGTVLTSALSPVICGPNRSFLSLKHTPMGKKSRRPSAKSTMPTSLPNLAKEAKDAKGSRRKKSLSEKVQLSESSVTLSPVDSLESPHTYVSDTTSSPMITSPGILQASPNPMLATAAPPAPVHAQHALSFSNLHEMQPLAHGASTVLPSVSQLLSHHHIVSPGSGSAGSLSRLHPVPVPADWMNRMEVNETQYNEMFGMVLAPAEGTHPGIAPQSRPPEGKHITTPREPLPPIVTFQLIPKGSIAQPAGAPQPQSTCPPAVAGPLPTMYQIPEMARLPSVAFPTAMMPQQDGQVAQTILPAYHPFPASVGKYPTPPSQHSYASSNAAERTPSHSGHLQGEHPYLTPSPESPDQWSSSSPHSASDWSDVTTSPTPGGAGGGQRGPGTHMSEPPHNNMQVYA
Sequence of Pro-neuregulin-1, membrane-bound isoform (Homo sapiens) (Q02297 whole entry, looked up, the tested form may be a part, canonical isoform): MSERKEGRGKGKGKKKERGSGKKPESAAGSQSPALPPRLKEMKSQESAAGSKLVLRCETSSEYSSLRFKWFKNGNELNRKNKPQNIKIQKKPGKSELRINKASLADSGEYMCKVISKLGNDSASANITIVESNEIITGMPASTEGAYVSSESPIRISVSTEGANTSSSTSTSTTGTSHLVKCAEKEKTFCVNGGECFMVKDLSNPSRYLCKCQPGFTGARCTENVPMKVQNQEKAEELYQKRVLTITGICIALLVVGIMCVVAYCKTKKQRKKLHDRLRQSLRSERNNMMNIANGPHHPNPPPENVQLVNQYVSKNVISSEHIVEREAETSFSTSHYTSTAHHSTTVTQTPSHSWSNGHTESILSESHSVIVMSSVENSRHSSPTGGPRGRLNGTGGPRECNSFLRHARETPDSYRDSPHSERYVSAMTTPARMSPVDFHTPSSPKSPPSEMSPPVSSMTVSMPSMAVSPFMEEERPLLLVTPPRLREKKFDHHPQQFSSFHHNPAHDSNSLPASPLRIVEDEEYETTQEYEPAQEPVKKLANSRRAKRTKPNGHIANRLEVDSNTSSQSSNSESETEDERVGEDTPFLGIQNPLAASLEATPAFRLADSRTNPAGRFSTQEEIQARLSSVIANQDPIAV

On to `CCOC(=O)C=Cc1cccc(OC)c1O`, for which the composite z-score in [1] was -0.0086; in [2] it was 0.689; in [3], -0.0894; in assay [4] it was -0.572; in [5] it was -1.37; in assay [6] it was -0.196. The composite z-score was 0.189 in [7]; -0.722 in assay [9]; -0.439 in assay [10]; 0.124 in assay [11]; 0.0496 in assay [15]; -0.249 in [17]. The composite z-score in [18] was -1.09; in assay [19], -0.125; in assay [20], -0.209. Moreover, the z-score in assay [8] was 6.99 (inactive); in assay [12], -9.3 (active); in [13] it was -7.21 (inactive); in [14] it was -0.346 (inactive); in [16], -0.0998 (inactive).
As to `C=CC[C@]1(C(=O)O)N=C(c2ccc(OCCCO)cc2)O[C@H]1c1ccccc1CN=[N+]=[N-]`, the composite z-score was 0.736 in [1]; -0.43 in assay [2]; -0.144 in assay [3]; -0.638 in assay [4]; -0.129 in [5]; 0.743 in assay [6]. Also, the composite z-score in [7] was 0.467; in [9], 0.182; in [10] it was -0.275; in assay [11], -0.697; in assay [15] it was 1.55; in [17], -0.135. In addition, the figures for the composite z-score in [18], in assay [19] and in assay [20] were -0.383, -0.522 and -0.0239, respectively. For the same compound, the z-score is 2.22 (inactive) in assay [8]; 0.442 (inactive) in assay [12]; 0.263 (inactive) in [13]; 0.602 (inactive) in assay [14]; 0.143 (inactive) in assay [16].
As to `CO[C@H]1O[C@H](CO)[C@@H](OC(=O)Nc2ccc(C(F)(F)F)cc2)[C@H](OC(=O)Nc2ccccc2)[C@@H]1OC(=O)Nc1ccccc1`, the composite z-score was -0.181 in [1]; -0.0087 in assay [2]; 0.113 in [3]; 0.392 in assay [4]; 1.29 in assay [5]; 0.781 in assay [6]. For the same compound, the composite z-score was 0.879 in [7]; 0.234 in [9]; -0.188 in assay [10]; 1.54 in [11]; 3.11 in assay [15]; -0.0657 in assay [17]. The composite z-score was 1.24 in [18], 0.968 in assay [19] and -0.289 in [20]. Also, the z-score was 5.33 (inactive) in assay [8]; 0.0975 (inactive) in [12]; 0.252 (inactive) in assay [13]; 0.168 (inactive) in [14]; -0.142 (inactive) in assay [16].
With `O=C1C2C=CC(C(O)c3ccc(-c4ccccc4)s3)N(Nc3ccccc3F)C2C(=O)N1c1ccccc1` (stereo not given), the composite z-score in assay [1] came to 0.623; in assay [2], 0.0116; in assay [3], 0.0352; in assay [4], 0.243; in assay [5], 1.58; in [6] it was 1.65. For the same compound, the composite z-score is 1.28 in assay [7]; 0.955 in assay [9]; -0.0296 in [10]; 1.33 in assay [11]; 2.85 in [15]; 0.207 in [17]. In addition, the values for the composite z-score in [18], in assay [19] and in assay [20] were -0.243, 1.02 and 0.232, respectively. Further, the z-score in assay [8] was 1.72 (inactive); in assay [12], 0.264 (inactive); in [13], 0.167 (inactive); in assay [14] it was 1.58 (inactive); in [16], -1.82 (inactive).
Turning to `[N-]=[N+]=NCc1ccccc1C[C@@]1(C(=O)NCc2ccccc2)N=C(c2ccc(OCCCO)cc2)O[C@@H]1c1ccccc1CN=[N+]=[N-]`, the composite z-score in [1] amounted to 0.705; in assay [2], 0.425; in [3], 0.107; in [4], 0.809; in [5], 0.933; in assay [6] it was 0.926. For the same compound, the composite z-score in assay [7] stood at 1.05; in assay [9] it was 0.803; in [10], 0.553; in [11], 1.57; in assay [15], 3.25; in assay [17], 0.395. The composite z-score in [18] amounted to 0.234; in [19], 0.756; in [20] it was 0.0157. For the same compound, the z-score in [8] was -1.95 (inactive); in [12] it was -1.34 (inactive); in assay [13] it was 0.0392 (inactive); in [14] it was 36 (active); in assay [16] it was 1.16 (inactive).
On to `COC(=O)c1c(CC[C@@H](CO)NC(=O)Nc2ncn[nH]2)oc(C(=O)Cc2ccccc2)c1C(=O)OC`, for which the composite z-score was -0.468 in assay [1]; -0.0764 in [2]; -0.214 in assay [3]; 0.511 in assay [4]; 1.21 in assay [5]; 0.163 in assay [6]. The composite z-score in assay [7] is 0.778; in [9] it was 0.524; in [10], 0.0722; in assay [11], 1.08; in [15], 2.99; in assay [17], -0.016. Also, the figures for the composite z-score in assay [18], in [19] and in assay [20] were 0.565, 1.17 and -0.0697, respectively. The z-score in assay [8] was 0.004 (inactive); in assay [12], -0.342 (inactive); in [13], 0.387 (inactive); in assay [14], 0.285 (inactive); in assay [16], -0.871 (inactive).
On to `O=C1c2ccccc2[C@@]2(Cc3ccccc3N(Cc3ccccc3)C2=O)[C@H](c2ccc(CO)cc2)N1Cc1ccccc1C(F)(F)F`, for which the composite z-score in assay [1] is 0.178; in assay [2] it was -1.44; in assay [3], -0.083; in assay [4] it was -0.236; in assay [5] it was -0.233; in assay [6], 0.363. For the same compound, the composite z-score in assay [7] was 0.114; in assay [9], -0.0954; in [10], -0.125; in assay [11], -0.325; in assay [15] it was 2.03; in assay [17], -0.222. Further, the composite z-score in assay [18] was -0.848; in [19], 0.117; in assay [20], -0.243. Besides, the z-score in [8] was -0.366 (inactive); in [12], 0.376 (inactive); in [13] it was -0.666 (inactive); in [14], -1.11 (inactive); in assay [16] it was 0.127 (inactive).
Take `CCCNC(=O)[C@@]1(c2ccc([N+](=O)[O-])cc2)CC(=O)N(CC23CC4CC(CC(C4)C2)C3)[C@@H]1c1ccc(CO)cc1I`: the composite z-score in assay [1] was 0.188; in assay [2] it was 0.388; in assay [3], -0.0644; in [4], 0.0889; in assay [5], 0.906; in assay [6], 0.133. The composite z-score in assay [7] is 1.01; in assay [9] it was 0.171; in assay [10], 0.31; in assay [11] it was 1.14; in assay [15] it was 1.53; in [17], 0.0962. For the same compound, the composite z-score in assay [18] turned out to be 0.367; in [19], 0.243; in [20], 0.141. Besides, the z-score in assay [8] is -2.05 (inactive); in assay [12], 0.804 (inactive); in assay [13], 1 (inactive); in assay [14] it was 5.52 (inactive); in assay [16], 0.136 (inactive).
Regarding `COCCOC(=O)N1C(=O)[C@@]2(c3cc(C#Cc4ccc(OC)cc4)ccc31)[C@H](c1ccc(O)cc1)N1[C@H](c3ccccc3)[C@H](c3ccccc3)OC(=O)[C@H]1[C@@H]2C(=O)N1CCN(c2ncccn2)CC1`, the composite z-score in [1] is -0.867; in assay [2] it was 0.47; in assay [3], -0.0225; in assay [4], 0.381; in assay [5], 0.846; in [6], 0.467. The composite z-score is 1.13 in assay [7]; 0.619 in [9]; -0.132 in assay [10]; 1.52 in assay [11]; 2.44 in assay [15]; 0.047 in assay [17]. Further, the composite z-score was determined as 0.52 in assay [18], 0.258 in [19] and 0.0746 in assay [20]. In addition, the z-score in [8] is -0.431 (inactive); in assay [12], 1.56 (inactive); in assay [13], 1.16 (inactive); in assay [14], 2.83 (inactive); in assay [16], 1.15 (inactive).
